Results from PubChem BioAssay (NCI).
Compounds without any hit were thinned out: in the full panel of roughly 83,000, 20% have a hit.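 Activity criterion: percent growth below 10, measured after cells in 96-well plates were exposed to a single compound concentration for 48 hours.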 A number with no mark means an inactive call. Calls of active or inactive are those of the source.

Each compound was assayed on CCRF-CEM leukemia (assay: NCI-60 one-dose screen, 48 h (100 = growth as untreated, 0 = no growth, -100 = all killed)). Conditions: 10 µM unless noted.
Compound COc1cc2c(cc1OCc1ccccc1)C(CC(C)C)=[N+](C)CC2 has a growth of 73.1%.
With CC(=O)O[C@H]1CC[C@H]2[C@@H]3CC=C4c5nc(-c6ccccc6)sc5CC[C@]4(C)[C@H]3CC[C@]12C the growth was 28.4%.
N#CC1(c2ccccc2)CCN(Cc2ccccc2)CC1 showed a growth of 86.3%.
COc1ccc(/C=C\c2cc(OC)c(OC)c(OC)c2)cc1OCC(=O)Nc1nc2ccc(OC(F)(F)F)cc2s1 showed a growth of 28.2%.
In the case of CC(C)(C)C(=O)OCOP(=O)(NCc1ccccc1)C1CCCN(O)C1=O (centres undefined), the growth is reported as 12.9%.
Work on CC(=O)Nc1ccc(NC(=O)c2ccc([As](O)O)cc2)cc1 yielded a growth of 47.7%.
Compound O[C@H](CN1CC1)[C@@H](O)CN1CC1 has a growth of 33.3%.
In the case of Cc1cc(C)c(CBr)c(C)c1, the growth is reported as 106%.
CCOP1(=O)CC(C)=C(Cl)C(P(=O)(OCC)OCC)C1 (centres undefined) was tested, and the growth was -27.5% (active).
CC12CCC3C(CCC4=CC(=O)CCC43CF)C1CCC2=O (centres undefined) gave a growth of 88.2%.
C=C1[C@@H](C)[C@H]2[C@H](Cc3ccccc3)NC(=O)[C@]23[C@@H](O)/C=C/[C@@](C)(O)C(=O)[C@@H](C)C/C=C/[C@H]3[C@@H]1O gave a growth of 48%.
For NC(=O)C(Br)c1ccccc1 (centres undefined), the growth was 60.6%.
For CCC(=O)Nc1ccc(Cl)c(Cl)c1, the growth was 103%.
CC[C@H](C)[C@@H]1OC(=O)C(C)(C)[C@H](O)[C@H](Cc2ccccc2)OC(=O)[C@H](C(C)C)OC(=O)[C@@H](NC(=O)c2cccc(NC=O)c2O)[C@@H](C)OC1=O gave a growth of 36.7%.
In the case of NC(=S)c1cn(C2OC(CO)C(O)C2O)c2ncnc(N)c12 (centres undefined), the growth is reported as -40.6% (active).
Nc1ncnc2n[nH]nc12 showed a growth of 80.7%.
With COc1cc(/C=C/[N+](=O)[O-])cc(OC)c1 the growth was -7.03% (active).
With Clc1cccc(NCOOC2(OOCNc3cccc(Cl)c3)CCCCCC2)c1 the growth was 80.2%.
Brc1ccc2c(c1)c(-c1nc(-c3c[nH]c4ncccc34)cs1)cn2CCN1CCOCC1 showed a growth of 45.8%.
O=C1C(Cl)=C(N2CCOCC2)C(=O)c2ccccc21 was tested, and the growth was -27.6% (active).
In the case of CC1=C(CCCNS(C)(=O)=O)C2=C(C)C3(CC3)[C@@](C)(O)C(=O)C2=C1, the growth is reported as 90.9%.
For CCN(CCO)C(Cc1ccccc1)c1ccccc1 (centres undefined), the growth was 2.74% (active).
For CCCCC1(CCC)C(=O)NC(=S)NC1=O, the growth was 115%.
For CC[C@H](C)[C@H](NC(=O)[C@H]1CCCCN1C)C(=O)N(C)[C@H](CC(=O)c1nc(C(=O)N[C@@H](Cc2ccccc2)C[C@H](C)C(=O)O)cs1)C(C)C, the growth was 21.2%.
